Results filed as inconclusive are left out. Activity calls are given as the source filed them. Unless noted, calls come from the whole dose curve; as a rule, active = well fitted curve in the direction sought with a large enough effect; inconclusive = small, poorly fitted or top-dose-only effect, or another doubt; inactive = no such curve, though single readings can be large; an effect the other way counts as inactive or inconclusive.
Key:
[1] = biological target: Lysosomal acid glucosylceramidase (Homo sapiens) (UniProt P04062); test: Glucocerebrosidase-p2 (AID 348; in the data active = potency below about 10 µM; note: potency is the fitted concentration of half-maximal effect); settings: purified GBA, blue fluorogenic substrate, 40 min
Summary of the method: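 Normal human glucocerebrosidase (0.2 nM) with blue fluorogenic substrate (80 uM final) in citrate/phosphate pH 5.9 with 10mM sodium taurocholate, 0.01% tween-20; 40 min RT, NaOH/glycine stop; fluorescence Ex 365/Em 440; AC50 from a titration from 0.6 nM upwards.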

[2] = biological target: Cytochrome P450 1A2 (Homo sapiens) (UniProt P05177); test: p450-cyp1a2 (AID 410; calls by dose curve; note: potency is the fitted concentration of half-maximal effect); settings: recombinant CYP1A2, luciferin-ME demethylation, luminescence; series mostly up to 57 µM
Summary of the method: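 Read-out is luminescence from luciferin produced by CYP1A2 demethylation of Luciferin-ME (100uM, at Km). Detection reagent stopped the 60 min NADPH-dependent reaction; signals were normalized to 57 uM furafylline.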

[3] = NFAT Signaling Pathway (AID 444; active = well fitted curve in either direction with a large enough effect, not every such curve was filed as active;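 note: carbachol stimulus at about its EC50 of 1 µM final; % is set by controls: 0 for no effect and ±100 for the full control effect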); settings: Jurkat NFAT-bla M1, carbachol, beta-lactamase ratio, 5 h; at 7.69 µM (top of the series) unless noted
Summary of the method: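 Read-out: CCF4 FRET ratio (460 nm/530 nm) after 1 h RT dye loading, used for %activity and AC50 from titration series. Cells: Jurkat NFAT-β-lactamase/M1 line, treated with compound plus 1 uM carbachol for 5 h, 37 °C.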

[4] = Stat Signaling Pathway (AID 446; active = well fitted curve in either direction with a large enough effect, not every such curve was filed as active;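 note: ME-180 cervical cancer cells given 40 pM IL-6 alongside compound; SIE-controlled beta-lactamase reporter measured as 460/530 nm FRET emission ratio; % is set by controls: 0 for no effect and ±100 for the full control effect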); settings: ME-180 SIE beta-lactamase reporter, IL-6 stimulated, 5 h; at 7.69 µM (top of the series) unless noted
Summary of the method: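 Overnight-plated ME-180 cells bearing a STAT Inducible Element beta-lactamase reporter; 5 h co-exposure to compound and 40 pM IL-6; values normalized to 300 pM IL-6 and 125 nM JAK inhibitor controls.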

[5] = biological target: Glucocorticoid receptor (Homo sapiens) (UniProt P04150); test: GR-GFP Redistribution (AID 450;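 active = compounds whose dose series gives a full or clear partial fitted curve of increased nuclear translocation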; note: potency is the fitted concentration of half-maximal effect); settings: U2OS GR-GFP nuclear translocation, laser cytometry, 2 h
[6] = biological target: Glucocorticoid receptor (Homo sapiens) (UniProt P04150); test: GR-EFC Redistribution (AID 451; calls by dose curve; note: potency is the fitted concentration of half-maximal effect); settings: CHO-K1 GR-EFC translocation, beta-gal luminescence, 2 h
Summary of the method: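 Translocation of GR-ED fusion to nuclear EA restores b-gal, read by luminescence after 1 h room-temperature detection. Engineered CHO-K1 biosensor cells, 1,000/well, exposed 2 h at 37 C to titrations up to 46 uM final.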

[7] = biological target: Mitogen-activated protein kinase 10 (Mus musculus) (UniProt Q61831); test: JNK3 AlphaScreen Assay (AID 530; active = well fitted curve in either direction with a large enough effect, not every such curve was filed as active;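 note: kinase came from lysate of stimulated human HepG2 cells; signal reports phosphorylation of biotinylated GST-cJun 1-79 at Ser73 with 10 µM ATP; % is set by controls: 0 for no effect and ±100 for the full control effect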); settings: JNK3 lysate, c-Jun phosphorylation; series mostly up to 57.1 µM
Summary of the method: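 Kinase buffer: 20 mM Tris-HCl pH 7.6, 10 mM MgCl2, 1 mM DTT, 0.1 mM Na3VO4, 0.01% Tween-20; ATP 10 uM. Substrate biotin-GST-cJun(1-79), enzyme from activated HepG2 lysates. Detection by Ser73 phospho-antibody AlphaScreen.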

[8] = biological target: Cytochrome P450 3A4 (Homo sapiens) (UniProt P08684); test: qHTS Assay for Inhibitors and Substrates of Cytochrome P450 3A4 (AID 884); settings: recombinant CYP3A4, Luciferin-PPXE luminescence; series mostly up to 57.1 µM; note: potency is the fitted concentration of half-maximal effect; nearly all actives have a fitted effect of over 50% in size
Summary of the method: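 Luminescent readout of luciferin produced by CYP3A4 (20 nM) dealkylation of Luciferin-PPXE, 25 uM (its KM). NADPH-driven reaction ran 60 min at RT after 10 min compound preincubation; data scaled to 57 uM ketoconazole as 100% inhibition.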

[9] = biological target: Cytochrome P450 3A4 (Homo sapiens) (UniProt P08684); test: qHTS Assay for Activators of Cytochrome P450 3A4 (AID 885); settings: recombinant CYP3A4, Luciferin-PPXE luminescence, 60 min; series mostly up to 57.1 µM; note: nearly all actives have a fitted effect of over 65% in size
Summary of the method: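 Using 20nM recombinant human CYP3A4 in potassium phosphate (200mM), substrate Luciferin-PPXE at 25uM, luminescent luciferin detection followed a 60-min RT NADPH reaction; data scaled to 57 uM ketoconazole.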

[10] = qHTS Assay for Lipid Storage Modulators (AID 1519; calls by dose curve); settings: Drosophila S3 cells, BODIPY lipid droplet/cell ratio, laser cytometry, cells loaded with oleic acid; for activity change, negative = inhibition: at 57.5 µM (top of the series)
Summary of the method: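 Cells seeded at 5,000 per well were treated with compounds over a concentration series and loaded with oleic acid (400 uM, as added). Lipid droplet fluorescence (488 nm excitation, 500-530 nm channel) was read by laser-scanning cytometry and normalized to 20 uM Triacsin C.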

[11] = biological target: Dual specificity protein kinase CLK4 (Homo sapiens) (UniProt Q9HAZ1); test: qHTS Assay for Inhibitors of CDC-like Kinase 4 (Kinase-Glo Assay) (AID 1770); settings: recombinant Clk4, Kinase-Glo ATP depletion luminescence; series mostly up to 66.7 µM; note: nearly all actives have a fitted effect of over 65% in size; note: potency is the fitted concentration of half-maximal effect
Summary of the method: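 25 nM Clk4 with 100 uM RS repeat peptide and 1 uM ATP (final) in Tris pH7.5, 10 mM MgCl2, 4.5 h at room temperature. Remaining ATP measured by Kinase-Glo luciferase luminescence.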

[12] = biological target: Dual specificity protein kinase CLK4 (Homo sapiens) (UniProt Q9HAZ1); test: qHTS Assay for Inhibitors of CDC-like Kinase 4 (ADP-Glo Assay) (AID 1771); settings: recombinant CLK4, ADP-Glo luminescence; series mostly up to 80 µM; note: nearly all actives have a fitted effect of over 70% in size; note: potency is the fitted concentration of half-maximal effect
Summary of the method: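 In this ADP-Glo format, 1 uM ATP and 100 uM RS peptide served as substrates for 25 nM Clk4 in Mg2+/EGTA/DTT/Triton buffer; reactions ran 1 hr at room temperature before luminescent ADP quantification.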

[13] = biological target: Dual specificity protein kinase CLK4 (Homo sapiens) (UniProt Q9HAZ1); test: qHTS Assay for Inhibitors of CDC-like Kinase 4 (ADP-FP Assay) (AID 1795); settings: Transcreener ADP fluorescence polarization; series mostly up to 50 µM; note: nearly all actives have a fitted effect of over 60% in size; note: potency is the fitted concentration of half-maximal effect
Summary of the method: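 Recombinant Clk4 (6.25 nM) phosphorylated 100 uM RS repeat peptide with 1 uM ATP in 25 mM Tris pH 7.5, 10 mM MgCl2, 0.5 mM EGTA, 2.5 mM DTT, 0.01% Triton X-100 for 1 h. ADP was detected by Transcreener ADP2 competitive fluorescence polarization after 30 min at room temperature.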

[14] = biological target: Ubiquitin carboxyl-terminal hydrolase 1 (Homo sapiens) (UniProt O94782); test: Inhibitors of USP1/UAF1: Pilot qHTS (AID 504865); settings: purified USP1/UAF1, Ub-rhodamine cleavage fluorescence; series mostly up to 54.9 µM;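 note: rhodamine fluorescence freed from ubiquitin-rhodamine substrate followed over time; top concentration of the series differs between compounds; % is set by controls: 0 for no effect and ±100 for the full control effect; nearly all actives have a fitted effect of over 35% in size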
Summary of the method: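 USP1/UAF1 complex at 1 nM preincubated 15 min at room temperature with compound, then Ub-Rho substrate added at 150 nM final. Fluorescence (480/540 nm) read kinetically in 50 mM HEPES pH 7.8, 0.5 mM EDTA, 1 mM TCEP, 0.1 mg/ml BSA, 0.01% Tween-20.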

[15] = Primary qHTS for small molecule stabilizers of the endoplasmic reticulum resident proteome: Secreted ER Calcium Modulated Protein (SERCaMP) assay (AID 1508630); settings: SH-SY5Y GLuc-SERCaMP (Gaussia luciferase released on ER calcium loss) secretion, thapsigargin, luminescence; series mostly up to 38.4 µM; note: % is set by controls: 0 for no effect and ±100 for the full control effect
Summary of the method: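 The SH-SY5Y reporter protocol was run at 3 concentrations up to 38.3 uM (primary) or 11 concentrations (follow-up): 16 h compound, 100 nM thapsigargin for 4 h, then extracellular luciferase luminescence.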

[16] = AP1 Signaling Pathway (AID 357; active = well fitted curve in either direction with a large enough effect, not every such curve was filed as active); settings: ME-180 (cervical carcinoma) AP-1-bla reporter, EGF-induced, beta-lactamase ratio, 5 h; at 7.69 µM (top of the series) unless noted
Summary of the method: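 A ratiometric CCF4 readout (405 nm excitation; 460 and 530 nm emission) quantified AP-1-driven beta-lactamase in ME-180 cells after 5 h with compound and EC50 EGF; AC50 values were derived for activators and inhibitors.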

[17] = biological target: 3',5'-cyclic-AMP phosphodiesterase 4B (Homo sapiens) (UniProt Q07343); test: qHTS Assay for Inhibitors of PDE-IV (AID 607; active = well fitted activation curve with a large enough effect in the main read-out, with a control signal flat, not every such curve was filed as active; note: % of control where 0% means no effect); settings: HEK293 ACTOne CNG channel cells, membrane potential fluorescence; series mostly up to 22.9 µM
Summary of the method: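 Live HEK293 cells with a modified cyclic nucleotide-gated (CNG) channel report intracellular cAMP via membrane-potential dye fluorescence (ex 535/em 590 nm). Endogenous PDE-IV was targeted. Compounds were tested at up to 22.9 uM final; RO 20-1724 100 uM served as control.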

[18] = biological target: Cytochrome P450 2D6 (Homo sapiens) (UniProt P10635); test: qHTS Assay for Inhibitors and Substrates of Cytochrome P450 2D6 (AID 891); settings: recombinant CYP2D6, luciferin-ME EGE luminescence; series mostly up to 57.1 µM; note: potency is the fitted concentration of half-maximal effect; nearly all actives have a fitted effect of over 60% in size
Summary of the method: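 Luminescent read-out of luciferin formed by 5 nM human CYP2D6 demethylating 30 uM Luciferin-ME EGE (Km level) over 60 min at room temperature after NADPH regeneration addition. Data normalized to full inhibition by 1.43 uM quinidine.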

[19] = measured here: cell count channel max response
[20] = measured here: lipid channel max response

Cytochrome P450 3A4 (Homo sapiens), sequence (P08684 whole entry, looked up): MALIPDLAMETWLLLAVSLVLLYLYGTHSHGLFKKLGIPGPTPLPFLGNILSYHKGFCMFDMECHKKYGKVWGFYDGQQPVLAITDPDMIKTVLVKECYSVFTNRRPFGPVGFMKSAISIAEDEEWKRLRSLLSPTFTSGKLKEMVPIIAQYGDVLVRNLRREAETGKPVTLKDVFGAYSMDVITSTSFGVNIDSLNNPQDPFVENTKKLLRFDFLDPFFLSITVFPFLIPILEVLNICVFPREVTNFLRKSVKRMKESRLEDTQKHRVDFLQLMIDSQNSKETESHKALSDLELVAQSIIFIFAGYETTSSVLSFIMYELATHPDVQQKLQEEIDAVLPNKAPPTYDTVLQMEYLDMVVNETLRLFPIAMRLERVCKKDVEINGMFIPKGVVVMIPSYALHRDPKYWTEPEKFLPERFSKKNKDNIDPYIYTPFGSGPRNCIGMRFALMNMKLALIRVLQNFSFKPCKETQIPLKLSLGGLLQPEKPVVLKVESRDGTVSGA
Dual specificity protein kinase CLK4 (Homo sapiens), sequence (Q9HAZ1 whole entry, looked up): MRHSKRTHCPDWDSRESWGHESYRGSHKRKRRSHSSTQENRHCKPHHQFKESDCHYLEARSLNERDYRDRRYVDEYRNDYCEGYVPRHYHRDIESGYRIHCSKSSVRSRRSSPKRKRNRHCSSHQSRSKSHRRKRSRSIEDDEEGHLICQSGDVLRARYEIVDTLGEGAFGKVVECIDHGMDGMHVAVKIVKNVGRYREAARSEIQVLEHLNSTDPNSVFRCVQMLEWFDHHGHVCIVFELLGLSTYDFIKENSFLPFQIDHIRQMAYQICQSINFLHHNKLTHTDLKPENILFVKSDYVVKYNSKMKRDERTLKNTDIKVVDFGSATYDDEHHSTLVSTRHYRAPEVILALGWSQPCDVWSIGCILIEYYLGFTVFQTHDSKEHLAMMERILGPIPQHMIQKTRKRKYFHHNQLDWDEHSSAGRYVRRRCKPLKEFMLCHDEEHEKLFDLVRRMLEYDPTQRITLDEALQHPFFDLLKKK
3',5'-cyclic-AMP phosphodiesterase 4B (Homo sapiens), sequence (Q07343 whole entry, looked up): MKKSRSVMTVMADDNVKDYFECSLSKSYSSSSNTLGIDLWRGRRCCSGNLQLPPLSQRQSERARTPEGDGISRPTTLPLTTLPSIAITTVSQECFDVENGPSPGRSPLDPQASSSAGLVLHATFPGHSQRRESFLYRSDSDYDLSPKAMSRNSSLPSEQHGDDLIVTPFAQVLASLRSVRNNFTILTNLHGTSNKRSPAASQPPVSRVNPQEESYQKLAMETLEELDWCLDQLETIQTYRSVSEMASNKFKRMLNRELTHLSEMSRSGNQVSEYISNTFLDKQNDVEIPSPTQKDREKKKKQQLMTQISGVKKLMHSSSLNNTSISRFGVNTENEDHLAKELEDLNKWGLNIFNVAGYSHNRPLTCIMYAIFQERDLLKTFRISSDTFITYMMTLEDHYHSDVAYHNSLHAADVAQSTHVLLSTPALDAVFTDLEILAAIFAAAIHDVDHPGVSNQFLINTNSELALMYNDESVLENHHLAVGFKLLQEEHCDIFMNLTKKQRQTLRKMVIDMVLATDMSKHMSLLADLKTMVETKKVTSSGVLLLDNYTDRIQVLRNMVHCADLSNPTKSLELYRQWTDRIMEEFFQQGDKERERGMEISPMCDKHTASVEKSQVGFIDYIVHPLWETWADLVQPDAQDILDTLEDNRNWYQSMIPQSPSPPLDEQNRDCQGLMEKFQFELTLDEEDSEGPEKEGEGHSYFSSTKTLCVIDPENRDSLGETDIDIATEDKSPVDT
Ubiquitin carboxyl-terminal hydrolase 1 (Homo sapiens), sequence (O94782 whole entry, looked up): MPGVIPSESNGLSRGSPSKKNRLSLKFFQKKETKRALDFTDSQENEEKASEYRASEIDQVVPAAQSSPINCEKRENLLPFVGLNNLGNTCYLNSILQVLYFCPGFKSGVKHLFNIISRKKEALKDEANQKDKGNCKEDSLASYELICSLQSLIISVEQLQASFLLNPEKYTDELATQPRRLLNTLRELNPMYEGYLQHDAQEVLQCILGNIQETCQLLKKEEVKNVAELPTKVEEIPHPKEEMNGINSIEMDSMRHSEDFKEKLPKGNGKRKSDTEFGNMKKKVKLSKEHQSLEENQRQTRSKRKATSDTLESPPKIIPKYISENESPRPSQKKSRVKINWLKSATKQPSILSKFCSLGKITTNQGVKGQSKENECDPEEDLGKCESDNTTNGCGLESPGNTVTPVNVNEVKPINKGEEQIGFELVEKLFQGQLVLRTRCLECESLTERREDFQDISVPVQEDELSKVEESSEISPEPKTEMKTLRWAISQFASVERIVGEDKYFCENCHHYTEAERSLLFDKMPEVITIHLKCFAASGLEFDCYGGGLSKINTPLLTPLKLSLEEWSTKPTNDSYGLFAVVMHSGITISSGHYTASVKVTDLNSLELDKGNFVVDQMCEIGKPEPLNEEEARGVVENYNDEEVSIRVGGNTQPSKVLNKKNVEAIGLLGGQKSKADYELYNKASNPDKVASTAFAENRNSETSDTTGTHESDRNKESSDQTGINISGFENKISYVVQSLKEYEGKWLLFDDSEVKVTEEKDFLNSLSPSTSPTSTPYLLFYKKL
Glucocorticoid receptor (Homo sapiens), sequence (P04150 whole entry, looked up, the tested form may be a part): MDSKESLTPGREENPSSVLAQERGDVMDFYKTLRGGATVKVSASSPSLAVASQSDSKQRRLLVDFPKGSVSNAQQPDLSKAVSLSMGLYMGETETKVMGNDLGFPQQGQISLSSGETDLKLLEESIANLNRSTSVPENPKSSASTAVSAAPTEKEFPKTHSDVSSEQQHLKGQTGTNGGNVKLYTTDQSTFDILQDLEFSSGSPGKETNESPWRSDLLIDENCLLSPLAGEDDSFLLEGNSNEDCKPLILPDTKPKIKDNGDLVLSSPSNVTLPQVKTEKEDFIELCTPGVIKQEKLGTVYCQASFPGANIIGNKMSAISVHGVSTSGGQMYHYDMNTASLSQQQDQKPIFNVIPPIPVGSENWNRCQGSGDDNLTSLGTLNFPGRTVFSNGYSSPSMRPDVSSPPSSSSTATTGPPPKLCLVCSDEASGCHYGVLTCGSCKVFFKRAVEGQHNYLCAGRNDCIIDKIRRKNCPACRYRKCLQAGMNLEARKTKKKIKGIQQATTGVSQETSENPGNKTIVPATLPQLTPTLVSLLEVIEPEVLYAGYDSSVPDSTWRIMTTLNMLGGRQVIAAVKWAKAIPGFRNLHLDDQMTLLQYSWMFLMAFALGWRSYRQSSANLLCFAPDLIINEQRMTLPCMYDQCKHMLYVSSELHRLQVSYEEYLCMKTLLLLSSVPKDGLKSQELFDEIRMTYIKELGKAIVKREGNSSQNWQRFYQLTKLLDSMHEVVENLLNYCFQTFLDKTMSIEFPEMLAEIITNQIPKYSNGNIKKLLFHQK
Lysosomal acid glucosylceramidase (Homo sapiens), sequence (P04062 whole entry, looked up): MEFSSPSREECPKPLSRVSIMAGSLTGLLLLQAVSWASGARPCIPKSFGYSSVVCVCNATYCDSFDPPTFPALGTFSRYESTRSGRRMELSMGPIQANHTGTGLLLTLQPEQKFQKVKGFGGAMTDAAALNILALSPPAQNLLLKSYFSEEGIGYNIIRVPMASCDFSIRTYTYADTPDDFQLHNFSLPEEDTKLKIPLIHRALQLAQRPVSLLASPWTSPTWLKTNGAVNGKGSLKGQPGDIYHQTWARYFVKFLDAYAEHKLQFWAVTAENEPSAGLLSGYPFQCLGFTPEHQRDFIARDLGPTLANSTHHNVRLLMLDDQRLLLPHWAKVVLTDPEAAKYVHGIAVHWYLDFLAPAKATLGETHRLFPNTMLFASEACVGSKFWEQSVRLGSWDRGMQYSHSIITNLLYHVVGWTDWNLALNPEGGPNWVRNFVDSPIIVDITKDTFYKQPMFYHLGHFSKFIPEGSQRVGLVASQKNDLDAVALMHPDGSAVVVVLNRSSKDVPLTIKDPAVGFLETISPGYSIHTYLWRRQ
Cytochrome P450 2D6 (Homo sapiens), sequence (P10635 whole entry, looked up): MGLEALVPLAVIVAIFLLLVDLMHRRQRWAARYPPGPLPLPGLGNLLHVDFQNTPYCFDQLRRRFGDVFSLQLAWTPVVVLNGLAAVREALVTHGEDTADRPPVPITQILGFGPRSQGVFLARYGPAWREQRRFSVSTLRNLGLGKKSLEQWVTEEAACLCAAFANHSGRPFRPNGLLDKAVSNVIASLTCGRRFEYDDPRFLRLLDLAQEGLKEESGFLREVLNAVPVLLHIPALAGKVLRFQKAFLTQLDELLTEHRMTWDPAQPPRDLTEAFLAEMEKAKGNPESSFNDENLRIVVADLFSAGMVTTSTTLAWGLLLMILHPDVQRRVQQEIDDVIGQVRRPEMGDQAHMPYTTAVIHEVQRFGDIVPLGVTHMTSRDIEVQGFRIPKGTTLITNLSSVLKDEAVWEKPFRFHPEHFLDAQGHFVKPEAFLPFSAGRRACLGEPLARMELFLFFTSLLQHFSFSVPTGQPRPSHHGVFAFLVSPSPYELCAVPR
Cytochrome P450 1A2 (Homo sapiens), sequence (P05177 whole entry, looked up): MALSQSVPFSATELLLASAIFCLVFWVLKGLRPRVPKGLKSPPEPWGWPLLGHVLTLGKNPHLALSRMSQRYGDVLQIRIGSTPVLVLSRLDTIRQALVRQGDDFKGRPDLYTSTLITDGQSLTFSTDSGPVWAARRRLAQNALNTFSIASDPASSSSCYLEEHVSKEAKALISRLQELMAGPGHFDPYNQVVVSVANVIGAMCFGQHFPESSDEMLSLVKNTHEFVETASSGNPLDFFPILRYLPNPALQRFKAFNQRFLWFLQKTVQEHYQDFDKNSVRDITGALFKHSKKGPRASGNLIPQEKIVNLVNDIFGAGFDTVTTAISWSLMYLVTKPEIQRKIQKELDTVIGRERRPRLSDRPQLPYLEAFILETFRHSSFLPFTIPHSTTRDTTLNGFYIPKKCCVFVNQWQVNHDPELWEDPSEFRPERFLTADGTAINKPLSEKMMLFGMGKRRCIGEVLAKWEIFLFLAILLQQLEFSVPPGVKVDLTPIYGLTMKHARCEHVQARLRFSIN

COc1cccc(Nc2ncc3nc(C)c(=O)n(Cc4cccs4)c3n2)c1
inactive: Potency [1] > 11.4 µM | activity change, negative = inhibition [3] -29.6% | activity, negative = inhibition [4] -12.1% | Potency [5] > 9.22 µM | Potency [6] > 46 µM | outcome [7] | Potency [9] | activity change, negative = inhibition [10] -16.2% | Potency [11] | Potency [12] | Potency [13] | Potency [14] | Potency [15]
-8.07%: max response [10, 20]
12.9%: max response [10, 19]
active: Potency [2] 2.51 µM | Potency [8] 3.98 µM

Cc1noc(C)c1-c1cncnc1NCCN1CCOCC1
12.2%: max response [10, 19]
14.6%: max response [10, 20]
inactive: Potency [1] > 11.4 µM | activity change, negative = inhibition [16] 4.2% | activity change, negative = inhibition [3] -5.64% | activity, negative = inhibition [4] -2.23% | Potency [5] > 46 µM | outcome [7] | Potency [17] | Potency [9] | activity change, negative = inhibition [10] 3.95% | Potency [11] | Potency [12] | Potency [13] | Potency [14] | Potency [15]
active: Potency [8] 6.31 µM

CN(C)Cc1ccccc1-c1cc(N(C)Cc2ccco2)ncn1
19.9%: max response [10, 19]
inactive: Potency [1] > 11.4 µM | activity change, negative = inhibition [16] 4.53% | activity, negative = inhibition [4] -3.48% | Potency [5] > 46 µM | Potency [6] > 46 µM | outcome [7] | Potency [17] | Potency [9] | activity change, negative = inhibition [10] 5.32% | Potency [11] | Potency [12] | Potency [13] | Potency [14] | Potency [15]
23.3%: max response [10, 20]
active: Potency [18] 7.94 µM

Cc1noc(C)c1-c1cncnc1NCc1cccnc1
inactive: Potency [1] > 11.4 µM | activity change, negative = inhibition [16] 1.35% | activity change, negative = inhibition [3] 4.9% | activity, negative = inhibition [4] 14.8% | Potency [5] > 46 µM | Potency [6] > 46 µM | outcome [7] | Potency [17] | Potency [9] | activity change, negative = inhibition [10] 2.36% | Potency [11] | Potency [12] | Potency [13] | Potency [14] | Potency [15]
active: Potency [8] 3.16 µM
5.44%: max response [10, 20]
4.31%: max response [10, 19]

O=c1cnc2cnc(Nc3ccccc3)nc2n1C1CC1
active: Potency [11] 2 µM | Potency [12] 2.51 µM | Potency [13] 1.58 µM
4.87%: max response [10, 19]
inactive: Potency [1] > 11.4 µM | activity change, negative = inhibition [16] -23.3% | activity change, negative = inhibition [3] -2.7% | activity, negative = inhibition [4] -21.3% | Potency [5] > 9.22 µM | Potency [6] > 46 µM | Potency [9] | activity change, negative = inhibition [10] -0.874% | Potency [14] | Potency [15]
2.12%: max response [10, 20]
